Data from PubChem BioAssay (Tox21).
“And” between values parts separate entries of the source, which are not always exact repeats. Equal values may be shown once. Results filed as inconclusive are left out. Where a structure was tested more than once in an assay, its records may differ in their call. The source made the active and inactive calls. Unless noted, calls follow the shape of the dose curve; as a rule, active = well fitted curve in the direction sought with a large enough effect in the repeat runs; inconclusive = weak or mixed curves; inactive = no such curve, though single readings can be large; an effect the other way counts as inactive or inconclusive.

What was measured:
[1] = qHTS assay to identify small molecule agonists of the retinoic acid receptor (RAR) signaling pathway (AID 1159553); conditions: C3RL4 RARE luciferase reporter, agonist, 6 h; at 73.3 µM (top of the series)
In short: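 In this cell-based screen, 1,000 C3RL4 cells per well were cultured overnight, dosed with test chemicals in DMSO for 6 hr, and assessed for RARE luciferase luminescence.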

[2] = qHTS assay to identify small molecule agonists of the estrogen related receptor signaling pathway with the pleiotropic PPARgamma coactivator (PGC) (AID 1224823); conditions: ERR/PGC reporter cell line, luciferase agonist mode; series mostly up to 46.1 µM
In short: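 Luminescence readout (One-Glo, 30 min RT) from PGC/ERR cell line treated 18 h at 37 C with pin-tool-delivered DMSO compound solutions; cells plated 6 h before dosing. Quantitative HTS format.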

[3] = qHTS assay to identify small molecule agonists of the RXR signaling pathway - cell viability counter screen (AID 1159529); conditions: RXR-alpha-bla HEK293T viability, CellTiter-Glo, 16 h; series mostly up to 76.8 µM; also: nearly all actives have a fitted effect of over 50% in size
In short: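 Compounds dissolved in DMSO were pinned onto HEK 293T cells carrying a beta-lactamase reporter under RXR-alpha control and incubated 16 hr. Cytotoxicity was then quantified by CellTiter-Glo luminescence.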

[4] = qHTS assay to identify small molecule antagonists of the retinoid acid receptor (RAR) signaling pathway - cell viability counter screen (AID 1159551); conditions: C3RL4 cells viability, ATP luminescence (CellTiter-Glo), 6 h; series mostly up to 92.4 µM; also: nearly all actives have a fitted effect of over 35% in size
In short: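 In this counter screen, the RARE-luciferase line C3RL4 was exposed for 6 h at 37 C and 5% CO2 to compounds with retinol at 1 uM final. Cellular ATP, read by luminescence, served as the viability measure.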

[5] = qHTS assay to identify small molecule antagonists of the retinoic acid receptor (RAR) signaling pathway (AID 1159552; also: nearly all actives have a fitted effect of over 50% in size); conditions: C3RL4 RARE luciferase reporter, retinol-stimulated, 6 h; series mostly up to 92.4 µM
In short: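 Test chemicals and DMSO controls were pin-transferred onto C3RL4 cells a day after seeding; retinol (1 uM final) followed at once. Luminescent reporter output was quantified after 6 hr of co-incubation and 30 min with detection reagent.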

[6] = qHTS assay to identify small molecule antagonists of the estrogen related receptor (ERR) signaling pathway from Tox21 library - cell viability counter screen (AID 1224834); conditions: ERR reporter cells viability, CellTiter-Fluor, 17.5 h; series mostly up to 92.4 µM; also: nearly all actives have a fitted effect of over 30% in size
In short: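 Counter screen run in ERR cells (2,000 cells/well): cells pre-incubated 6 h, then treated with compounds for 17.5 h at 37 C. Fluorescence was read 30 min after CellTiter-Fluor addition.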

[7] = target: Luciferin 4-monooxygenase (Photinus pyralis) (UniProt P08659); test: qHTS assay to identify small molecule inhibitors of firefly luciferase (AID 1224835); also: nearly all actives have a fitted effect of over 25% in size; also: potency is read from the fitted curve at half-maximal effect; conditions: purified P. pyralis luciferase, luminescence inhibition; series mostly up to 115 µM
Chain of Luciferin 4-monooxygenase (Photinus pyralis) (P08659 whole entry, looked up): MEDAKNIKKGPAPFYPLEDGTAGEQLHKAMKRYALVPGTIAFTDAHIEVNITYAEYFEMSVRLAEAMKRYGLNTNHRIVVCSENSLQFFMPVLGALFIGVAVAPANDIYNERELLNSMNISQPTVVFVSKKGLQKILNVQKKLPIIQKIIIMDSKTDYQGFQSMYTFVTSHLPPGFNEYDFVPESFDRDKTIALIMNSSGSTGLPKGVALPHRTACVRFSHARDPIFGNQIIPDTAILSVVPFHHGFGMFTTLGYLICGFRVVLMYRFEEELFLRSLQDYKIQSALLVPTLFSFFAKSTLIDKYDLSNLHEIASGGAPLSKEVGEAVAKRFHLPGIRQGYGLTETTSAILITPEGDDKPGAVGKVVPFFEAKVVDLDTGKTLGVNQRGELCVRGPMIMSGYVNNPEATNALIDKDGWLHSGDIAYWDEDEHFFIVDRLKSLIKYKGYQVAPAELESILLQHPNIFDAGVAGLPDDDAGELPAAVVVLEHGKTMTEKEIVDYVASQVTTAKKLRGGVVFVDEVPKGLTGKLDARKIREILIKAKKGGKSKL
In short: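 Inhibition of purified Photinus luciferase is measured by luminescence. Substrate levels (D-luciferin, ATP) sit at their KM values. Each compound is tested in a concentration series.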

[8] = qHTS assay to identify small molecule antagonists of the constitutive androstane receptor (CAR) signaling pathway - cell viability counter screen (AID 1224837); conditions: HepG2-CYP2B6-hCAR viability, CellTiter-Fluor, 23 h, co-treated with 50 nM CITCO; series mostly up to 92.4 µM; also: nearly all actives have a fitted effect of over 45% in size
In short: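 CITCO at 50 nM final was added alongside compounds (15 concentrations) to double-stable hCAR/CYP2B6-2.2kb HepG2 cells. Following 23 hr at 37 C, cell viability was quantified by CellTiter-Fluor fluorescence intensity.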

[9] = target: Nuclear receptor subfamily 1 group I member 3 (Homo sapiens) (UniProt Q14994); test: qHTS assay to identify small molecule antagonists of the constitutive androstane receptor (CAR) signaling pathway (AID 1224838); conditions: HepG2-CYP2B6-hCAR luciferase, CITCO-stimulated, 24 h; series mostly up to 92.4 µM; also: nearly all actives have a fitted effect of over 40% in size
Chain of Nuclear receptor subfamily 1 group I member 3 (Homo sapiens) (Q14994 whole entry, looked up): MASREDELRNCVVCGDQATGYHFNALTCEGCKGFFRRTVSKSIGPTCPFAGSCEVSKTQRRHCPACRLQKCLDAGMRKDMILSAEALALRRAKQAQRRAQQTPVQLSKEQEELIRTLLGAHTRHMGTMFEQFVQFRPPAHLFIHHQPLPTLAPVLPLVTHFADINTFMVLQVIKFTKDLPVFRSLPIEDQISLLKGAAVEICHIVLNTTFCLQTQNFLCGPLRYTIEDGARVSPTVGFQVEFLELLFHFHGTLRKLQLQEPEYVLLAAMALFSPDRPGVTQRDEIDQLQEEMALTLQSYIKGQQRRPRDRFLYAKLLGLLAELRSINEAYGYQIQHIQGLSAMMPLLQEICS
In short: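 Inhibition of CITCO-driven (50 nM final) CYP2B6 reporter expression is measured in HepG2 cells stably carrying hCAR. Fifteen compound concentrations are applied for 24 h at 37 C, followed by luciferase luminescence.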

[10] = target: Nuclear receptor subfamily 1 group I member 3 (Homo sapiens) (UniProt Q14994); test: qHTS assay to identify small molecule agonists of the constitutive androstane receptor (CAR) signaling pathway (AID 1224839); conditions: HepG2 hCAR CYP2B6-luciferase, agonist mode, 24 h; series mostly up to 92.4 µM; also: nearly all actives have a fitted effect of over 15% in size; also: potency is read from the fitted curve at half-maximal effect
In short: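 Compounds tested at 15 concentrations on HepG2 cells stably harbouring hCAR and CYP2B6-2.2kb reporter constructs, co-treated with PK11195 (0.75 uM final), 24 h at 37 C; luminescent reporter signal quantified.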

[11] = qHTS assay to identify small molecule antagonists of the estrogen related receptor signaling pathway with the pleiotropic PPARgamma coactivator (PGC) from Tox21 10K library - cell viability counter screen (AID 1224840; active = well fitted cell-killing curve with a large enough effect in the repeat runs, not every such curve was filed as active; also: nearly all actives have a fitted effect of over 40% in size); conditions: PGC/ERR reporter cells viability, CellTiter-Fluor, 17.5 h; series mostly up to 92.4 µM
In short: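 Readout: fluorescence intensity from CellTiter-Fluor after 30 min at 37 C/5% CO2. Preceded by 17.5 h treatment of PGC/ERR cells with DMSO-dissolved compounds, added 6 h post-seeding.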

[12] = qHTS assay to identify small molecule agonists of the estrogen related receptor signaling pathway with the pleiotropic PPARgamma coactivator (PGC) from Tox21 10K library (AID 1224842); conditions: PGC/ERR reporter cell line, luciferase ONE-Glo, 18 h; series mostly up to 92.4 µM; also: nearly all actives have a fitted effect of over 15% in size
In short: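 Luminescence from One-Glo (30 min, room temperature) measured after PGC/ERR cells had 18 h at 37 C with pinned compound (23 nL in DMSO). Cells had been seeded at 2,000 per well and pre-incubated 6 h.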

[13] = target: Thyrotropin receptor (Homo sapiens) (UniProt P16473); test: qHTS assay to identify small molecule agonists of the thyroid stimulating hormone receptor (TSHR) signaling pathway (AID 1224843; calls by dose curve; also: nearly all actives have a fitted effect of over 45% in size); conditions: TSHR-HEK293 cells, cAMP HTRF, agonist mode, 30 min; series mostly up to 92.4 µM
Chain of Thyrotropin receptor (Homo sapiens) (P16473 whole entry, looked up): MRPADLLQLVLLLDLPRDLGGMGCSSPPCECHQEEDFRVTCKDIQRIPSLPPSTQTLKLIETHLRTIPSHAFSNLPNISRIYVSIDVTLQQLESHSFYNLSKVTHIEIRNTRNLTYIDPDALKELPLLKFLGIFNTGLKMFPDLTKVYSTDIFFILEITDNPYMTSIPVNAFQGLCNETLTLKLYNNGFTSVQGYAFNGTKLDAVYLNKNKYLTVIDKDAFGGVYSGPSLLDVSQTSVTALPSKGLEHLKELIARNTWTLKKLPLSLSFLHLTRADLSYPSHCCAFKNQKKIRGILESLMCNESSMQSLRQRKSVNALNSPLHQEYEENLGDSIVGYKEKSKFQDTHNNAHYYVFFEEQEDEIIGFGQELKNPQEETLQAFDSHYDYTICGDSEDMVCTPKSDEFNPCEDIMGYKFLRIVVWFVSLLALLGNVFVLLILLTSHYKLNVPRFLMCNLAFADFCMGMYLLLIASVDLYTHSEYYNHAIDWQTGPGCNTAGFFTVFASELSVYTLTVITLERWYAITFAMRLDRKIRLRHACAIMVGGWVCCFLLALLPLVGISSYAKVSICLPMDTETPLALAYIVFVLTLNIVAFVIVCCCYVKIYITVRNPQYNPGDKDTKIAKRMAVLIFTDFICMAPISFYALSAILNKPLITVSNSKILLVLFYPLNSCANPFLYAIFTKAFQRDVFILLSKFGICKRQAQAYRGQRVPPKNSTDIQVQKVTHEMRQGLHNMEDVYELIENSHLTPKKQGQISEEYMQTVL
In short: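 A cell-based cAMP HTRF format was run in TSHR-transfected HEK293 cells, 800 per well. Treatment: 30 min, room temperature. Detection: 1 h with labelled cAMP and anti-cAMP cryptate. Concentration-response over 15 points, three replicates.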

[14] = qHTS assay to identify small molecule agonists of the constitutive androstane receptor (CAR) signaling pathway - cell viability counter screen (AID 1224836); conditions: HepG2-CYP2B6-hCAR viability, CellTiter-Fluor, 23 h, PK11195 added to every well; series mostly up to 92.4 µM; also: nearly all actives have a fitted effect of over 45% in size
In short: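 23 h treatment, 37 C, 5% CO2. Cell line: HepG2 stably expressing hCAR with a CYP2B6-2.2kb construct. Co-treatment: PK11195, 0.75 uM final. Read-out: CellTiter-Fluor fluorescence intensity.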
% is scaled to controls: 0 for no effect and ±100 for the full control effect.

CN1CCCC1=O
inactive: activation [1] 0.131%

CN=C(NC#N)NCCSCc1nc[nH]c1C
inactive: outcome [2]

CC(CN1c2ccccc2Sc2ccccc21)N(C)C (centres undefined)
inactive: outcome [2]

O=Cc1ccc(CO)o1
inactive: Potency [3] | Potency [4] | Potency [5] | Potency [6] | Potency [7] | Potency [8] | Potency [9] | Potency [10] | Potency [11] | Potency [12] | Potency [13]

O=C1C(N(CO)C(=O)NCO)N(CO)C(=O)N1CO (centres undefined)
inactive: Potency [3] | Potency [4] | Potency [5] | Potency [6] | Potency [7] | Potency [14] | Potency [8] | Potency [9] | Potency [10] | Potency [11] | Potency [13]

OCc1ccc(Cl)cc1Cl
inactive: Potency [3] | Potency [4] | Potency [5] | Potency [6] | Potency [7] | Potency [8] | Potency [9] | Potency [10] | Potency [11]

CCCCCCCCCCCC(=O)N(C)CC(=O)O
active: Potency [7] 77.2 µM
inactive: activity change, negative = cytotoxicity [3] 3.37% [at 6.97 µM] | Potency [4] | Potency [5] | Potency [6] | activity change, negative = inhibition [7] 1.62% [at 10.5 µM] | Potency [14] | Potency [8] | Potency [11] | Potency [13]

C=CC(=O)NCOCCCC
inactive: Potency [3] | Potency [4] | Potency [5] | Potency [6] | Potency [7] | Potency [14] | Potency [8] | Potency [9] | Potency [10] | Potency [11]

CCCOCC(C)O (centres undefined)
inactive: Potency [3] | Potency [4] | Potency [5] | Potency [6] | Potency [7] | Potency [8] | Potency [11] | Potency [12] | Potency [13]

O=C1OC(=O)c2c(Cl)c(Cl)c(Cl)c(Cl)c21
inactive: Potency [3] | Potency [4] | Potency [5] | Potency [6] | Potency [7] | Potency [8] | Potency [9] | Potency [10] | Potency [11] | Potency [12] | Potency [13]

COCN(COC)c1nc(N(COC)COC)nc(N(COC)COC)n1
inactive: Potency [3] | Potency [4] | Potency [5] | Potency [6] | Potency [7] | Potency [14] | Potency [8] | Potency [9] | Potency [10] | Potency [11] | Potency [12] | Potency [13]

Cc1ccc(C(C)C)cc1
inactive: Potency [3] | Potency [4] | Potency [5] | Potency [6] | Potency [7] | Potency [8] | Potency [9] | Potency [10] | Potency [11] | Potency [13]

Cc1cccc(C)c1[N+](=O)[O-]
inactive: Potency [3] | Potency [4] | Potency [5] | Potency [6] | Potency [7] | Potency [8] | Potency [11] | Potency [13]

CCOC(=O)c1ccc(O)cc1
inactive: Potency [3] | Potency [4] | Potency [5] | Potency [6] | Potency [7] | Potency [8] | Potency [9] | Potency [10] | Potency [11] | Potency [13]

OB(O)O
inactive: Potency [3] | Potency [4] | Potency [5] | Potency [6] | Potency [7] | Potency [8] | Potency [9] | Potency [10] | Potency [11] | Potency [12] | Potency [13]

CC(=O)c1nccs1
inactive: Potency [3] | Potency [4] | Potency [5] | Potency [6] | Potency [7] | Potency [14] | Potency [8] | Potency [9] | Potency [10] | Potency [11] | Potency [13]

Cc1cc(C)cc(O)c1
inactive: Potency [3] | Potency [4] | Potency [5] | Potency [6] | Potency [7] | Potency [14] | Potency [8] | Potency [9] | Potency [10] | Potency [11] | Potency [12] | Potency [13]

COc1cc(NC(=O)CC(C)=O)c(OC)cc1Cl
active: Potency [10] 61.4 µM and 61.1 µM
inactive: Potency [3] | Potency [4] | Potency [5] | Potency [6] | Potency [7] | Potency [14] | Potency [8] | Potency [9] | Potency [11] | Potency [12] | Potency [13]

CCCCCC(C)=O
inactive: Potency [3] | Potency [4] | Potency [5] | Potency [6] | Potency [7] | Potency [8] | Potency [9] | Potency [10] | Potency [11] | Potency [12]

COc1ccccc1[N+](=O)[O-]
inactive: Potency [3] | Potency [4] | Potency [5] | Potency [6] | Potency [7] | Potency [14] | Potency [8] | Potency [9] | Potency [10] | Potency [11] | Potency [12]

O=C(O)C1=NN(c2ccc(S(=O)(=O)O)cc2)C(=O)C1
inactive: Potency [3] | Potency [4] | Potency [5] | Potency [6] | Potency [7] | Potency [8] | Potency [11] | Potency [13]
